Laboratory results: PubChem BioAssay AID1159580 (chemical genetic matrix, 2015)
Screen size: about 5,500 compounds; about 2,000 (36%) were called active. Inconclusive results (about 18%) are left out. No stated cut-off is given here; in the data, active means normalized growth mostly below about 0.91 (no sharp cut-off); inconclusive means no clear call, values can overlap the other calls; inactive means mostly above about 0.92. The list shows a part of the results.

Experiment: chemical genetic growth profiling, strain panel (AID 1159580);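 further: tested at 20 µM; growth read once vehicle control cultures reached saturation at 30 °C; 1 = growth at the plate median or of vehicle wells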
Details: growth OD

Measured: normalized growth

O=C1O[C@@H](CO)[C@H](O)[C@@H](O)[C@@H]1O
inactive: S. cerevisiae deletion strains, locus YJR066W, strain TOR1, stronger effect = lower value 0.965 | S. cerevisiae deletion strains, locus YKL009W, strain mrt4, stronger effect = lower value 1.02 | S. cerevisiae deletion strains, locus YKL068W, stronger effect = lower value 0.999 | S. cerevisiae deletion strains, locus YKL085W, strain MDH1 (second series), stronger effect = lower value 0.998 | S. cerevisiae deletion strains, locus YKL085W, strain MDH1, stronger effect = lower value 0.998 | S. cerevisiae deletion strains, locus YKL160W, strain elf1, stronger effect = lower value 1.02 | S. cerevisiae deletion strains, locus YKL190W, strain CNB1, stronger effect = lower value 0.999 | S. cerevisiae deletion strains, locus YKR001C, strain vps1, stronger effect = lower value 0.985 | S. cerevisiae deletion strains, locus YKR026C, strain gcn3, stronger effect = lower value 1.01 | S. cerevisiae deletion strains, locus YKR091W, strain srl3, stronger effect = lower value 1.01 | S. cerevisiae deletion strains, locus YLL001W, strain dnm1, stronger effect = lower value 1.01 | S. cerevisiae deletion strains, locus YLL026W, stronger effect = lower value 1.02 | S. cerevisiae deletion strains, locus YLL041C, strain sdh2, stronger effect = lower value 1.02 | S. cerevisiae deletion strains, locus YLR027C, strain aat2, stronger effect = lower value 1.02 | S. cerevisiae deletion strains, locus YLR039C, strain RIC1, stronger effect = lower value 1.03 | S. cerevisiae deletion strains, locus YLR058C, strain SHM2, stronger effect = lower value 1.01 | S. cerevisiae deletion strains, locus YLR102C, strain apc9, stronger effect = lower value 1.01 | S. cerevisiae deletion strains, locus YLR113W, strain HOG1, stronger effect = lower value 0.963 | S. cerevisiae deletion strains, locus YLR221C, strain rsa3, stronger effect = lower value 1.01 | S. cerevisiae deletion strains, locus YLR258W, strain gsy2, stronger effect = lower value 1.04 | S. cerevisiae deletion strains, locus YLR262C, strain YPT6 (second series), stronger effect = lower value 1 | S. cerevisiae deletion strains, locus YLR262C, strain YPT6, stronger effect = lower value 1.08 | S. cerevisiae deletion strains, locus YLR268W, strain sec22, stronger effect = lower value 1.01 | S. cerevisiae deletion strains, locus YLR320W, strain mms22, stronger effect = lower value 1.02 | S. cerevisiae deletion strains, locus YLR330W, strain CHS5, stronger effect = lower value 1.01 | S. cerevisiae deletion strains, locus YLR342W, strain FKS1 (second series), stronger effect = lower value 1.04 | S. cerevisiae deletion strains, locus YLR342W, strain FKS1, stronger effect = lower value 1.03 | S. cerevisiae deletion strains, locus YLR357W, strain rsc2, stronger effect = lower value 1.01 | S. cerevisiae deletion strains, locus YLR370C, strain arc18, stronger effect = lower value 1.03 | S. cerevisiae deletion strains, locus YLR371W, strain rom2, stronger effect = lower value 1.01 | S. cerevisiae deletion strains, locus YLR384C, strain iki3, stronger effect = lower value 1.01 | S. cerevisiae deletion strains, locus YLR418C, strain cdc73, stronger effect = lower value 1.04 | S. cerevisiae deletion strains, locus YML016C, strain PPZ1, stronger effect = lower value 1.01 | S. cerevisiae deletion strains, locus YML032C, strain rad52, stronger effect = lower value 0.991 | S. cerevisiae deletion strains, locus YML120C, strain ndi1, stronger effect = lower value 1.01 | S. cerevisiae deletion strains, locus YML124C, strain tub3, stronger effect = lower value 1 | S. cerevisiae deletion strains, locus YMR058W, strain fet3, stronger effect = lower value 1.03 | S. cerevisiae deletion strains, locus YMR078C, strain ctf18, stronger effect = lower value 1 | S. cerevisiae deletion strains, locus YMR125W, strain sto1, stronger effect = lower value 1.02 | S. cerevisiae deletion strains, locus YMR129W, stronger effect = lower value 1.02 | S. cerevisiae deletion strains, locus YMR205C, strain PFK2, stronger effect = lower value 1.04 | S. cerevisiae deletion strains, locus YMR223W, strain ubp8, stronger effect = lower value 1.04 | S. cerevisiae deletion strains, locus YMR231W, strain pep5, stronger effect = lower value 1.02 | S. cerevisiae deletion strains, locus YMR307W, strain GAS1, stronger effect = lower value 1.05 | S. cerevisiae deletion strains, locus YNL067W, strain RPL9B, stronger effect = lower value 0.994 | S. cerevisiae deletion strains, locus YNL071W, strain lat1, stronger effect = lower value 1.02 | S. cerevisiae deletion strains, locus YNL128W, strain TEP1, stronger effect = lower value 1.02 | S. cerevisiae deletion strains, locus YNL183C, strain NPR1, stronger effect = lower value 0.944 | S. cerevisiae deletion strains, locus YNL209W, strain ssb2, stronger effect = lower value 1.03 | S. cerevisiae deletion strains, locus YNL233W, strain BNI4, stronger effect = lower value 1 | S. cerevisiae deletion strains, locus YNL248C, strain rpa49, stronger effect = lower value 1.06 | S. cerevisiae deletion strains, locus YNL250W, strain rad50, stronger effect = lower value 1.05 | S. cerevisiae deletion strains, locus YNL271C, strain bni1, stronger effect = lower value 0.993 | S. cerevisiae deletion strains, locus YNL298W, strain CLA4, stronger effect = lower value 1.01 | S. cerevisiae deletion strains, locus YNL307C, strain MCK1, stronger effect = lower value 1 | S. cerevisiae deletion strains, locus YNL322C, strain KRE1 (second series), stronger effect = lower value 1 | S. cerevisiae deletion strains, locus YNR049C, strain mso1, stronger effect = lower value 1.02 | S. cerevisiae deletion strains, locus YNR052C, strain pop2, stronger effect = lower value 1.01 | S. cerevisiae deletion strains, locus YOL006C, strain TOP1, stronger effect = lower value 0.992 | S. cerevisiae deletion strains, locus YOL012C, strain htz1 0.898 | S. cerevisiae deletion strains, locus YOL147C, strain pex11, stronger effect = lower value 1 | S. cerevisiae deletion strains, locus YOR001W, strain rrp6, stronger effect = lower value 1.01 | S. cerevisiae deletion strains, locus YOR061W, strain CKA2, stronger effect = lower value 1 | S. cerevisiae deletion strains, locus YOR069W, strain VPS5, stronger effect = lower value 1.01 | S. cerevisiae deletion strains, locus YOR070C, strain gyp1, stronger effect = lower value 1.03 | S. cerevisiae deletion strains, locus YOR080W, strain dia2, stronger effect = lower value 1.01 | S. cerevisiae deletion strains, locus YOR083W, strain WHI5, stronger effect = lower value 0.994 | S. cerevisiae deletion strains, locus YOR106W, strain vam3, stronger effect = lower value 1.01 | S. cerevisiae deletion strains, locus YOR136W, strain idh2, stronger effect = lower value 0.99 | S. cerevisiae deletion strains, locus YOR144C, strain elg1, stronger effect = lower value 1.01 | S. cerevisiae deletion strains, locus YOR184W, strain ser1, stronger effect = lower value 1 | S. cerevisiae deletion strains, locus YOR231W, strain MKK1, stronger effect = lower value 0.968 | S. cerevisiae deletion strains, locus YOR265W, strain rbl2, stronger effect = lower value 1.02 | S. cerevisiae deletion strains, locus YOR270C, strain vph1, stronger effect = lower value 1.06 | S. cerevisiae deletion strains, locus YOR290C, strain snf2, stronger effect = lower value 1.04 | S. cerevisiae deletion strains, locus YOR316C, strain cot1, stronger effect = lower value 1.01 | S. cerevisiae deletion strains, locus YPL051W, strain arl3, stronger effect = lower value 1 | S. cerevisiae deletion strains, locus YPL055C, strain LGE1, stronger effect = lower value 0.958 | S. cerevisiae deletion strains, locus YPL078C, strain atp4, stronger effect = lower value 1.03 | S. cerevisiae deletion strains, locus YPL106C, strain sse1, stronger effect = lower value 1.04 | S. cerevisiae deletion strains, locus YPL240C, strain hsp82, stronger effect = lower value 1.01 | S. cerevisiae deletion strains, locus YPL241C, strain CIN2, stronger effect = lower value 1 | S. cerevisiae deletion strains, locus YPL256C, strain CLN2, stronger effect = lower value 0.953 | S. cerevisiae deletion strains, locus YPR119W, strain clb2, stronger effect = lower value 1 | S. cerevisiae deletion strains, locus YPR141C, strain kar3, stronger effect = lower value 0.989 | S. cerevisiae deletion strains, locus YPR163C, strain tif3, stronger effect = lower value 1 | S. cerevisiae deletion strains, locus YPR167C, strain met16, stronger effect = lower value 1.01 | S. cerevisiae deletion strains, strain wtn01, stronger effect = lower value 0.997 | S. cerevisiae strains, strain wild type, stronger effect = lower value 1
